DRD3 antagonist: qHTS of D3 Dopamine Receptor Antagonist: qHTS | D(3) dopamine receptor (Homo sapiens), P35462 | D3R cells, DiscoveRx beta-arrestin luminescence, antagonist mode; stronger effect = lower value | max response, negative = inhibition, % | actives 2.5% (n = 360,000); in the data active = max response below about -50%; inconclusive = no clear call, values can overlap the other calls; note: % is set by controls: 0 for no effect and ±100 for the full control effect
Target sequence (P35462 whole entry, looked up): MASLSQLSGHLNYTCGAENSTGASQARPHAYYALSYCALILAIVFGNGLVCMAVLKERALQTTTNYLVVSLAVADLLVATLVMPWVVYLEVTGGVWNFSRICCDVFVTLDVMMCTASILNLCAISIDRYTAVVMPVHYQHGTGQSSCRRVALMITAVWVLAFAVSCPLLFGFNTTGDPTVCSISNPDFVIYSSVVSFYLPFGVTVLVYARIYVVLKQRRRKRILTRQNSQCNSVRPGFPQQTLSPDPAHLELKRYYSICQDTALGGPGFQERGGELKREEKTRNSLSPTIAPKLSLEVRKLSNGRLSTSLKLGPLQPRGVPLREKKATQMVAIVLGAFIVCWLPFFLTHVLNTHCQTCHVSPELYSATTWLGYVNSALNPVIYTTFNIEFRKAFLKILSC
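Cells expressing the human receptor were seeded at 1500 cells/well, incubated overnight at 37 degrees C in 5% CO2, then exposed to library compounds with dopamine controls for 90 minutes at 37 degrees C before luminescent detection.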
GRP78 ERSR act: qHTS for Inducers of the Endoplasmic Reticulum Stress Response (ERSR) in Human Glioma: qHTS; Potency, µM, without a hit: at the top dose activation, hits mostly activators; U87-MG GRP78 promoter luciferase reporter, 16 h; actives 0.02% (n = 420,000); note: potency is the fitted concentration of half-maximal effect; series mostly up to about 76 µM; % of control where 0% means no effect; nearly all actives have a fitted effect of over 35% in size
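Stably transfected U87-MG glioma cells carrying a GRP78-based luciferase sensor; 16 h compound incubation. Luminescence end-point read 10 min after Bright-Glo addition at room temperature.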
D3 ag: qHTS of D3 Dopamine Receptor Agonist: qHTS. D(3) dopamine receptor (Homo sapiens), P35462. D3R DiscoveRx beta-arrestin cells, luminescence, 90 min. max activation, %. actives 0.58% (n = 410,000); in the data active = max activation above about 30%; note: 0% is about no effect
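Agonist mode: compounds and dopamine controls were applied to plated cells for 90 min at 37 degrees C after an overnight attachment at 1500 cells/well. Luminescent read-out followed 30 - 60 minutes at room temperature with DiscoveRx detection reagent.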
Nrf2 ARE act: qHTS of Nrf2 Activators; AREc32 ARE-luciferase reporter (MCF7-derived line), luminescence, 24 h; Potency, µM (doses to about 46.1 µM), inactives show at the top dose activation, actives largely listed as activators; actives 0.31% (n = 410,000); AID 624171, 2012; note: potency is the fitted concentration of half-maximal effect; % of control where 0% means no effect; nearly all actives have a fitted effect of over 65% in size
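Reporter line AREc32 (ARE-Fluc), seeded overnight in OPTI-MEM with 5% FBS; compound pin-transferred, 24 hr at 37 deg C, 5% CO2; luminescent read-out.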
* = called active by the depositor; ? = inconclusive; nt = no result shown; [ ] = remark or other dose. Shown are actives, neighbours in structure and some others; about 3% of the full set was active somewhere. Unless noted, calls come from the whole dose curve; as a rule, active = well fitted curve in the direction sought with a large enough effect; inconclusive = small, poorly fitted or top-dose-only effect, or another doubt; inactive = no such curve, though single readings can be large; an effect the other way counts as inactive or inconclusive.

SMILES	DRD3 antagonist	GRP78 ERSR act	D3 ag	Nrf2 ARE act
Cc1ccc(N(C)S(=O)(=O)c2cccc(C(=O)NCC(c3ccco3)N3CCCC3)c2)cc1 (configuration not stated)	-69*	-2%	-21	4%
O=C(NCC(c1ccco1)N1CCCC1)c1cc2ccccc2s1 (configuration not stated)	-59*	1%	-19	16%
Cc1cc2c(c(=O)n1Cc1cccnc1)C(c1cccs1)C(C#N)=C(N)O2 (configuration not stated)	-51*	-2%	-7	4%
COCCN(C(=O)COC(=O)/C=C/c1ccco1)c1c(N)n(Cc2ccccc2)c(=O)[nH]c1=O	13	-6%	1	8%
COc1ccc(NC(=O)Nc2sc(=S)n(C)c2C)cc1	-16	-1%	-14	13%
Cc1ccnc(NC(=O)c2ccc(C(=O)c3ccccc3)cc2)c1	-55*	-12%	-8	-1%
CCOC(=O)N1CCN(c2c(NC3CCN(Cc4ccccc4)CC3)c(=O)c2=O)CC1	-51*	-3%	-22	0%
CCOC(=O)[C@@H]1[C@H]2COc3ccc(Br)cc3[C@H]2N2C(=O)N(c3ccc(OC)cc3)C(=O)[C@]12C	-62*	-2%	-14	0%
COc1ccc(C(c2nnnn2-c2c(C)cccc2C)N2CCN(C/C=C/c3ccccc3)CC2)cc1 (configuration not stated)	-87*	-5%	-16	0%
COCCN1CCN(C(=O)c2cnn(-c3nccc(-c4ccccc4F)n3)c2-c2ccco2)CC1	nt	1%	nt	nt
OCC1(CCOc2ccccc2)CCN(Cc2ccc3cccc(F)c3n2)CC1	-87*	-6%	-14	7%
COCCNS(=O)(=O)c1ccc(C2CNC(=O)C2)cc1 (configuration not stated)	7	-3%	3	-1%
COc1ccc(C(=O)N2CCN(CCNC(=O)C(=O)Nc3ccc(Br)cc3)CC2)cc1	7	-1%	-21	-1%
O=C1[C@@H]2[C@H]3CC[C@H](C3)[C@@H]2C(=O)N1CCCCN1CCN(c2ncccn2)CC1	nt	-1%	-10	nt
CCn1c(/C=C/c2c(C)n(CC)c3ccccc23)nc2ccccc2c1=O	57	-3%	35*	-1%
CCOC(=O)C1(CCOC)CCN(Cc2ccncc2)CC1	9	-6%	-3	0%
C=CC(C)(C)c1c(O)c(CC=C(C)C)c(O)c2c(=O)c3ccc(O)c(O)c3oc12	81	-8%	89*	-1%
COc1ccc(-c2ccc(OC)c([C@H]3[C@H]4C=CC[C@@H](C)[C@@H]4C(=O)N3Cc3ccccc3)c2)cc1	-52*	-3%	-56	-1%
CCN(CC)S(=O)(=O)c1ccc(NCc2ccccc2)nc1	14	-1%	33*	0%
Cc1cc(=O)[nH]c(SCC(=O)N2CCC(Cc3ccccc3)CC2)n1	3	3%	0	2%
COc1cc2c(cc1O)CCN[C@]21CS[C@@H]2c3c(OC(C)=O)c(C)c4c(c3[C@H](COC1=O)N1[C@@H]2[C@H]2c3c(cc(C)c(OC)c3O)C[C@@H]([C@@H]1O)N2C)OCO4	nt	nt	-14	nt
COc1cc(OC)cc(C(=O)NC(=S)Nc2cc3oc4ccccc4c3cc2OC)c1	22	0%	8	1%
CSc1ncnc2c1ncn2CCCN1CCN(c2ncccn2)CC1	0	1%	38*	3%
CC(=O)c1ccc(F)c(-c2cc(C)cc3c2OC(CNC(=O)c2ccnn2C)C3)c1 (configuration not stated)	nt	-4%	nt	nt
Cc1cccc(NC(=O)/C=C/c2ccc([N+](=O)[O-])s2)c1	?	-8%	-6	?
SMILES	DRD3 antagonist	GRP78 ERSR act	D3 ag	Nrf2 ARE act
CC(/C=N/NC(=O)CSc1nnc(SCc2ccccc2)s1)=C\c1ccco1	9	-4%	9	11µM*
CC1(C)CC(=O)C=C(c2ccc(OC(F)(F)F)cc2)C1	0	-2%	0	2%
OC(c1ccccc1)(c1ccccc1)C1CCN(CCCOc2cccc(OC(F)(F)F)c2)CC1	-81*	nt	-14	-4%
COc1ccc(-n2nnnc2C(C2CC2)N2CCN(C/C=C/c3ccccc3)CC2)cc1 (configuration not stated)	-81*	-3%	-3	0%
CC(C)(C)OC(=O)N(CCc1ccccc1)Cc1ccccc1OCc1cccc(NC(=O)C2CCCC2)c1	-50*	-3%	-11	5%
CC(=O)c1cccc(S(=O)(=O)N2CCN(c3nc(-c4cccs4)nc4ccccc34)CC2)c1	nt	-4%	nt	nt
CC(CCc1ccccc1)NC(=O)CN(C)Cc1ccc(F)cc1 (configuration not stated)	-5	-4%	-13	0%
COc1cccc2cc(S(=O)(=O)c3ccc(F)c(C)c3)c(=O)oc12	nt	-2%	-8	?
CN1CCN(c2nc(-c3ccccc3)ncc2S(=O)(=O)c2ccccc2)CC1	-79*	-1%	-38	5%
COc1cc(CN2CCN(C(O)(c3ccccc3)c3ccccc3)CC2)cc(OC)c1OC	-72*	-4%	-23	-1%
COc1ccc(Cl)cc1C(=O)NCCN(C)C	-72*	0%	-4	0%
O=C(CSc1nnc(C2CC2)n1-c1ccccc1)NCCc1ccccc1	-60*	-6%	-3	-1%
CCCCN1C(=O)C(CC(=O)NCCCCc2ccccc2)CC(C(=O)N2CCCCCC2)=C1C (configuration not stated)	-52*	nt	-11	0%
Cc1ccc(Nc2cc(C)nn2-c2nc(C)cc(=O)[nH]2)cc1	-67*	?	0	?
COc1cccc(C(=O)NCC2Cc3cccc(-c4cccnc4)c3O2)c1 (configuration not stated)	nt	5%	nt	nt
CSc1nc(NCC(C)O)c2c3c(sc2n1)CN(C)CC3 (configuration not stated)	29	-1%	-2	3%
Nc1nc2c(s1)CCc1ccccc1-2	2	8%	4	4%
CCC(C)c1ccc(NC(=S)Nc2ccc(OC)c(OC)c2)cc1 (configuration not stated)	?	1%	5	3%
CC(=O)c1ccccc1-c1ccc2c(c1)CC(CNC(=O)c1cc(C)on1)O2 (configuration not stated)	nt	1%	nt	nt
O=[N+]([O-])c1ccc(NNC(=S)Nc2ccccc2)cc1	-93*	-6%	-2	7%
Cc1[nH]oc(=O)c1N=Nc1ccc2[nH]c(=O)[nH]c2c1	-66*	1%	7	0%
Cc1ccc(NC(=O)c2cnc(SCC(=O)N3CCCc4ccccc43)n(C)c2=O)cc1	nt	0%	-3	0%
COc1cccc(CN2Cc3cccc4c3[C@H](C=CC4)CC2=O)c1	nt	-5%	nt	nt
CCC1CCCCN1CCCNC(=O)c1c(C)oc2ncn(CC(C)C)c(=O)c12 (configuration not stated)	nt	-2%	-6	0%
Oc1ccc2ccccc2c1CN1CCN(C/C=C/c2ccccc2)CC1	-56*	12%	-26	0%[9.22 µM]
Cc1c(C(=O)N2CCCCCC2)sc2ncnc(NCC3CCCO3)c12 (configuration not stated)	nt	-1%	nt	nt

High-throughput results (PubChem)
